Shown are actives, neighbours in structure and some others; about 9% of the full set was active somewhere.
HTT ATP protect: cytoprotection in Huntington HTT-Q103 PC12 cell model; Potency, µM (highest dose often 56.4 µM), without a hit: cytoprotection (ATP increase), usual class: activators; AID 1471; PC12 HTT-Q103 induced, cytoprotection, ATP luminescence, 40 h; 0.14% of 230,000 active; further: % of control where 0% means no effect; nearly all actives have a fitted effect of over 45% in size
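Quantitative HTS on tebufenozide-induced (100 nM) PC12 cells expressing HTTQ103 exon 1–GFP; compounds tested as a concentration series; survival measured via cellular ATP.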
HttQ103 aggreg: reduces HttQ103-GFP aggregates in PC12 cells; PC12 HttQ103-GFP aggregates, Acumen cytometry, 40 h; Potency, µM (titrated, usually from 46.1 µM), for the others: at the top dose activity change, negative = inhibition, usual class: inhibitors; 1.1% of 220,000 active; further: on the % scale 0 is the no-effect control and ±100 the full control effect; nearly all actives have a fitted effect of over 60% in size
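Quantitative HTS on tebufenozide-induced (100 nM) PC12 cells stably expressing polyQ103 Huntingtin exon 1–GFP. Reduction of bright GFP aggregates, detected by laser scanning cytometry after lysis, identified actives across the titration.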
HPGD block: inhibitors of human 15-hydroxyprostaglandin dehydrogenase (HPGD); Potency, µM, for inactives: at the top dose activity change, negative = inhibition, most hits filed as inhibitors; 4.3% of 150,000 active; P15428; purified HPGD, NADH fluorescence kinetic, PGE2 substrate; active means well fitted inhibition curve with a large enough effect, not every such curve was filed as active; inconclusive means small, poorly fitted or top-dose-only effect, or another doubt; inactive means no such curve, though single readings can be large or run the other way; further: on the % scale 0 is the no-effect control and ±100 the full control effect
Target sequence (P15428 whole entry, looked up): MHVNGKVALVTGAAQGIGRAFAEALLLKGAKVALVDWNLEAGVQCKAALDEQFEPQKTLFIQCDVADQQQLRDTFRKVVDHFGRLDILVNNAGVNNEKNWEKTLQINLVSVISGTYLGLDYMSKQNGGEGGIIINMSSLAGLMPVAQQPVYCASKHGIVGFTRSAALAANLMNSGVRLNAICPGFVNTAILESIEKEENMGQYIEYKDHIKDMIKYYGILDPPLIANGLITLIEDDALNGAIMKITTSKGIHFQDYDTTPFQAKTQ
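NADH formation kinetics: reaction with 30 uM PGE2 and 1 mM NAD+ (final), 20 nM enzyme, Tris-HCl pH 8 with Tween 20, after 15 min compound preincubation at room temperature. Fluorescence change, last versus first of five reads.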
ALDH1A1 inh: blocks purified human ALDH1A1 activity; P00352; Purified ALDH1A1, NADH fluorescence, propionaldehyde substrate; Potency, µM (doses to about 75.3 µM), without a hit: at the top dose activity, negative = inhibition, usual class: inhibitors; 7.3% of 220,000 active; AID 1030; active means well fitted inhibition curve with a large enough effect, not every such curve was filed as active; inconclusive means small, poorly fitted or top-dose-only effect, or another doubt; inactive means no such curve, though single readings can be large or run the other way;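 further: plate controls were no enzyme wells and a reference inhibitor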
Target sequence (P00352 whole entry, looked up): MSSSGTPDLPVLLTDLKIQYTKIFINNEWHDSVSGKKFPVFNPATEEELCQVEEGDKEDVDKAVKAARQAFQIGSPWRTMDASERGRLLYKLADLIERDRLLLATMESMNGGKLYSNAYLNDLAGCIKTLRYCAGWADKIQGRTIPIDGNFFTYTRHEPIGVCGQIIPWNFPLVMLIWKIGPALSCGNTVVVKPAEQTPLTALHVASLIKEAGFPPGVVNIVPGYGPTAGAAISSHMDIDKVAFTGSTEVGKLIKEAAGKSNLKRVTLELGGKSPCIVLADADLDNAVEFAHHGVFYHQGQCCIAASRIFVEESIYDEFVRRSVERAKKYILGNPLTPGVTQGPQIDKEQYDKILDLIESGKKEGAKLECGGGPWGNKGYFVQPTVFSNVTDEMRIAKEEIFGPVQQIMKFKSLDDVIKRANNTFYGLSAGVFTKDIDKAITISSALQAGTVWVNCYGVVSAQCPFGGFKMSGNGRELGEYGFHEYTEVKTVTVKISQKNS
KinaseGlo FLuc: Kinase-Glo luciferase inhibition (counter-screen); Q27757; Kinase-Glo luciferase, ATP luminescence, 8 min; Potency, µM (highest dose often 38.3 µM), for inactives: at the top dose activity change, negative = inhibition, most hits filed as inhibitors; 0.28% of 200,000 active; further: on the % scale 0 is the no-effect control and ±100 the full control effect; nearly all actives have a fitted effect of over 60% in size
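Kinase-Glo luciferase light output from ATP and luciferin was measured with 10 uM ATP, within the enzyme's linear range. Buffer: 50 mM imidazole pH 7.2, 50 mM KCl, 7 mM MgCl2, 0.01% Tween 20, 0.05% BSA; luminescence read after 8 min at ambient temperature.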
LMNA splice mod: LMNA splicing modulation. Potency, µM (top dose mostly 46.1 µM), without a hit: at the top dose ratio change, negative = inhibition, hits mostly inhibitors. 0.01% of 200,000 active. HeLa LMNA splicing GFP/RFP minigene ratio, 48 h. AID 1487; active means well fitted inhibition curve with a large enough effect in the signal ratio, with a control signal flat, not every such curve was filed as active; inconclusive means small, poorly fitted or top-dose-only effect, or effect the other way, or a change in a side signal; the % refers to the signal ratio; further: on the % scale 0 is the no-effect control and ±100 the full control effect
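S3 HeLa stable clones carrying a lamin A-EGFP splicing minigene plus DsRed2 were seeded at 600 cells/well in Opti-MEM with 2% FBS, pin-dosed and incubated 48 h at 37°C. Acumen cytometry (488 nm) gave the GFP/RFP total-intensity ratio.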
Numbers without * were called inactive; ? = inconclusive; / = no result given; ! = not confirmed by another sample; [ ] = another dose, or the depositor's remark. Unless noted, the call rests on the fitted dose curve; in most records, active means well fitted curve in the direction sought with a large enough effect; inconclusive means small, poorly fitted or top-dose-only effect, or another doubt; inactive means no such curve, though single readings can be large; an effect the other way counts as inactive or inconclusive. Potency means the concentration at half of the fitted maximal effect.

SMILES | HTT ATP protect | HttQ103 aggreg | HPGD block | ALDH1A1 inh | KinaseGlo FLuc | LMNA splice mod
COc1cccc2c1C(CO)N1C(C#N)C3CC(C(=O)O)C(C1C2)N3C (stereo not given) | -55%[10 µM] | 1.1µM* | / | / | / | /
CC(=O)Nc1ccc(N2C(=O)CC(c3ccccc3)CC2=O)cc1 | 9% | 5% | -13% | 2% | 2% | 6%
C/C(=N\NC(=O)c1nc2ccccn2c1C)c1cc2ccccc2o1 | -73% | -9% | / | -16% | 3% | /
CCCOc1ccc(/C(CC)=N/NC(=O)C2(C)CC2(Br)Br)cc1 (stereo not given) | 17%[10 µM] | 3% | -11% | 7% | 0% | ?
O=c1cc(-c2ccccc2)oc2c(O)c(O)ccc12 | -205% | / | 3.2µM* | 4µM* | -4% | /
CC(C)c1nnc(NC(=O)c2cccc(NC(=O)C(F)(F)F)c2)s1 | -82% | 15% | / | 22µM* | 4% | -8%[46 µM]
Cc1ccc(S(=O)(=O)NC(c2ccccc2)C(C)C(=O)n2nc(C)cc2C)cc1 (stereo not given) | 14% | -53% | -9% | ? | -2% | 5%
CC(C)(C)NS(=O)(=O)c1cccc(S(=O)(=O)c2cccc(S(=O)(=O)NC(C)(C)C)c2)c1 | -21% | -11% | 20µM* | 5% | 10% | ?
COc1ccc(C(=O)OCC2CC(c3ccccc3)N(C)O2)cc1 (stereo not given) | 6% | 5% | -12% | -1% | -3% | -2%
CN(C)c1ccc(NC(=S)c2ccccn2)cc1 | -51% | ? | 25µM* | ? | 13µM* | ?
Cc1ccc(C)c(NC(=O)CCN2CC(C)OC(C)C2)c1 (stereo not given) | -17% | 14% | 0% | 10% | -5% | -1%
Cc1ccc(NS(=O)(=O)c2cccc([N+](=O)[O-])c2)nc1 | 17%[10 µM] | 0% | / | 11µM* | -2% | -9%[46 µM]
O=C(O)C1C2C=CC3(O2)C1C(=O)N1c2ccccc2C2OCCC2C13 (stereo not given) | 4%[0.074 µM] | 12% | 0% | 3% | -3% | 4%
CCOC(=O)c1c(NC(C)=O)sc2c1CCCNC2=O | -30%[10 µM] | ? | / | 13µM* | / | -1%
CC(=O)c1sc(N/N=C2\CC3CC2C(C)C3(C)C)nc1C (stereo not given) | 7%[10 µM] | 23%[9.22 µM] | / | 16µM* | 3% | 31%[46 µM]
O=C(CCc1ccccc1)NNC(=S)NC(=O)c1ccccc1 | -24% | -15% | -26% | 18µM* | -3% | -18%
COc1ccccc1N1CCN(CC(=O)Nc2ccc(C)c(F)c2)CC1 | -23% | ? | -15% | 14µM* | -6% | ?
CC(=O)C1=C(O)C(=O)N(CCN(C)C)C1c1ccc(Cl)cc1 (stereo not given) | -3% | 15% | -13% | -3% | 3% | -4%
COc1ccc(C2=NOC(C(=O)NCCCn3ccnc3)C2)cc1 (stereo not given) | -5% | -21% | -14% | 12% | 0% | 0%
CCC(C)(C)NC(=O)C(c1cccn1C)N(C(=O)Cn1nnc2ccccc21)c1ccc(OC)cc1OC (stereo not given) | -7%[10 µM] | -4% | -1% | 11µM* | -4% | -8%
O=C(NCc1ccccc1)c1cccc(NS(=O)(=O)c2cccc3cccnc23)c1 | -13%[10 µM] | 27% | -2% | 0.5µM* | 1% | -5%
NC(CO)c1cn([C@@H](CCC(=O)O)C(=O)N2CCNCC2)nn1 (stereo not given in full) | 18%[10 µM] | 20%[9.22 µM] | / | -2% | / | /
CCOCC(=O)Nc1cc(C(=O)Nc2cc(C)cc(C)c2)ccc1Cl | 9%[10 µM] | 11%[9.22 µM] | / | -36% | 11µM* | 15%[46 µM]
Cc1c(Cc2ccccc2)c(=O)oc2c(C)c(OCC(=O)Nc3ccc(C#N)cc3)ccc12 | -2%[10 µM] | -7% | / | ? | / | -7%
Cc1cc(NC(=S)N(CCN2CCCCC2)Cc2ccco2)ccc1Cl | -57% | ? | / | 7.9µM* | 0% | ?
SMILES | HTT ATP protect | HttQ103 aggreg | HPGD block | ALDH1A1 inh | KinaseGlo FLuc | LMNA splice mod
CC1(C)C(c2ccco2)=[N+]([O-])C2(CCCCC2=O)N1O (stereo not given) | 11%[10 µM] | 2% | -13% | -9% | 2% | -5%
CC1(C)CC(=O)C(C=Nc2ccc3[nH]ncc3c2)=C(O)C1 | -16% | 5% | -24% | ? | 0% | -2%
O=C(Cc1cccs1)N1CCC(c2nc3c(nnn3Cc3ccccc3)c(=O)[nH]2)CC1 | -1% | 0% | 4.5µM* | ? | 3% | 13%
CS(=O)(=O)N1N=C(c2cccs2)CC1c1ccco1 (stereo not given) | -1%[10 µM] | 0%[9.22 µM] | / | 20µM* | 0% | /
CCc1[nH]nc2c1C(C(C)C)C(C#N)=C(N)O2 (stereo not given) | 20%[10 µM] | 11µM* | -15% | ? | -2% | ?
COc1ccc(OC)c(-n2c(SCC(=O)N3CCc4ccccc43)nc3c(c2=O)SCC3)c1 | 5%[10 µM] | -6% | -15% | 8% | 0% | -8%
Cc1cnc(C(=O)Nc2ccc(C(=O)N(C)C3CCCCC3)cc2)cn1 | 17% | 5% | 13µM* | 9% | 1% | 3%
Cc1cc2ccccc2cc(C)c1=O | -1% | 0% | -16% | 3% | 2% | 10%
c1ccc(Nc2nc3ccccc3[nH]2)nc1 | -26% | 1% | 32µM* | ? | -6% | 10%
CCOc1ccc(N=CC2=C(O)CC(C)(C)CC2=O)cc1 | -5% | -2% | -7% | 14µM* | 13% | -9%
CC1=CC(=O)c2ccccc2C1=O | -368% | -97% | ? | 14µM*! | -6% | ?
S=c1[nH]nc([C@@H]2C[C@H]2c2ccccc2)n1-c1ccccc1 | / | 8% | 25µM* | ? | 0% | 1%
CNC(=S)Nc1cccc2[nH]ncc12 | 11%[10 µM] | 11% | -2% | 1% | 3% | -7%
C=CCc1cccc(C=Nc2cccn3cc(-c4ccccc4)nc23)c1O | -47% | 18% | / | ? | -8% | ?
O=C(CSc1nnc(-c2ccc(Br)o2)n1Cc1ccccc1)c1ccccc1F | -4%[1.9 µM] | -1% | 32µM* | ? | 0% | 3%
O=C(CCCOc1ccccc1)NCC1CCCO1 (stereo not given) | 2% | ? | 13µM* | -3% | -7% | 13%
Cc1ccnc(SCC(=O)c2cccc([N+](=O)[O-])c2)n1 | 1%[10 µM] | 5% | -19% | 32µM* | 2% | -3%
Cn1c(CO)cnc1SCc1ccc([N+](=O)[O-])cc1 | -39% | -13% | -2% | 28µM* | -6% | -7%
O=c1c2ccccc2n2c(-c3cccc(Cl)c3)nnc2n1Cc1ccccc1 | 22%[10 µM] | 5% | -20% | -9% | 0% | -16%
Nc1nc(SCc2nc3sc4c(c3c(=O)[nH]2)CCCC4)n[nH]1 | -6%[10 µM] | -11% | -9% | ? | -2% | ?
O=C(O)c1cc(S(=O)(=O)NCC2CCCO2)ccc1Cl (stereo not given) | -18% | 5% | -3% | -1% | -5% | -2%
Cc1ccc2nc(-c3cccc(N)c3)[nH]c2c1 | -31%[10 µM] | -3% | ? | ? | 10µM* | -3%

Source: PubChem BioAssay
